Consider 16 compounds from PubChem BioAssay (NCI).

This is part of a sample that, as a whole, favours compounds with a hit. Of some 83,000 tested, about 20% had one in any assay.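 Interpretation: 100, growth as untreated; towards 0, rising growth inhibition; 0, no net growth; 0 to -100, cell death. Compounds scoring below 10 were considered active.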 A number with no mark means an inactive call. The source made the active and inactive calls.

Some test systems named below: T-47D breast; BT-549 breast; MDA-MB-435 melanoma; SW-620 colon; MCF7 breast; HCT-116 colon; HCC-2998 colon; KM12 colon.
What all share (assay): NCI-60 one-dose screen, 48 h (100 = growth as untreated, 0 = no growth, -100 = all killed)
Details in all cases: 10 µM unless noted

With `C=C1C(=O)O[C@H]2[C@H]1CC/C(COC(=O)C(=O)c1c[nH]c3ccccc13)=C\CC[C@@]1(C)O[C@@H]21`, the growth with T-47D breast is -56.8% (active); in the assay with BT-549 breast, -67.3% (active); with MDA-MB-435 melanoma, -59.4% (active); in the assay with SW-620 colon, -64.9% (active); with MCF7 breast it was -16.9% (active); with HCT-116 colon, -88.6% (active). Also, the growth is -79.5% (active) in the assay on HCC-2998 colon and -56.5% (active) in the assay with KM12 colon.

For `COc1cc(N=Nc2ccc(N)cc2)c(OC)cc1N=Nc1ccccc1.[Cl][Zn][Cl]`, the growth in the assay with T-47D breast was 88.2%; in the assay on BT-549 breast, 93.5%; with MDA-MB-435 melanoma, 98.7%; in the assay with SW-620 colon, 105%; in the assay with MCF7 breast it was 85.6%; with HCT-116 colon, 101%. Also, the growth with HCC-2998 colon is 98.9%; in the assay with KM12 colon, 105%.

As to `COC(=O)[C@]12CC[C@@H](C)[C@H](C)[C@@H]1C1=CC[C@@H]3[C@@]4(C)C(C=O)=C[C@@](C)(COC(=O)c5ccco5)C4=CC[C@@]3(C)[C@]1(C)CC2`, the growth was -8.1% (active) in the assay on T-47D breast; 5.64% (active) with BT-549 breast; -22.3% (active) in the assay on MDA-MB-435 melanoma; -7.67% (active) with SW-620 colon; 11.4% in the assay with MCF7 breast; -71.3% (active) in the assay with HCT-116 colon. For the same compound, the growth in the assay with HCC-2998 colon was -7.04% (active); in the assay on KM12 colon it was 8.54% (active).

`C[n+]1cc2c3c(ccc2c2ccc4cc5c(cc4c21)OCO5)OCO3`: the growth was -78.2% (active) with T-47D breast; -91.7% (active) in the assay with BT-549 breast; -85.8% (active) in the assay on MDA-MB-435 melanoma; -67.3% (active) in the assay with SW-620 colon; -72.5% (active) in the assay on MCF7 breast; -89.2% (active) with HCT-116 colon. The growth in the assay with HCC-2998 colon is -82.1% (active); with KM12 colon it was -78.5% (active).

In the case of `O=C(/C=C/c1ccco1)c1ccc(Nc2nc(Nc3ccc(F)cc3)nc(Nc3ccc(Cl)cc3)n2)cc1`, the growth in the assay on T-47D breast is 46.6%; in the assay with BT-549 breast, 78.7%; with MDA-MB-435 melanoma, 88.5%; with SW-620 colon, 84.4%; in the assay with MCF7 breast it was 33.4%; in the assay on HCT-116 colon it was 62.5%. Moreover, the growth is 54.8% in the assay on HCC-2998 colon and 65.2% in the assay on KM12 colon.

Regarding `c1c[nH]c(CNC2CCCCC2)c1`, the growth with T-47D breast was 105%; in the assay with BT-549 breast it was 105%; in the assay with MDA-MB-435 melanoma it was 115%; with SW-620 colon it was 102%; in the assay with MCF7 breast, 103%; with HCT-116 colon it was 103%. Besides, the growth was 109% with HCC-2998 colon and 98.2% with KM12 colon.

Consider `O=C(NCCCNc1cc(-c2cn(-c3ccccc3)nc2-c2cccc(O)c2)ccn1)c1cccc(O)c1`, for which the growth is 8.13% (active) in the assay on T-47D breast; 37.5% in the assay on BT-549 breast; 32.1% with MDA-MB-435 melanoma; 51% in the assay on SW-620 colon; 47.3% with MCF7 breast; 47.3% in the assay with HCT-116 colon. The results for the growth in the assay on HCC-2998 colon and in the assay on KM12 colon were 64.8% and 45.3%, respectively.

For `Cc1cccc(-c2nc(N(C)c3ccc4ncsc4c3)c3ccccc3n2)n1`, the growth is 60.6% in the assay with T-47D breast; 87.1% with BT-549 breast; -3.29% (active) in the assay on MDA-MB-435 melanoma; 57.9% with SW-620 colon; 45% with MCF7 breast; 65.2% with HCT-116 colon. Also, the growth in the assay with HCC-2998 colon is 84.2%; in the assay on KM12 colon it was 55.4%.

Take `Cc1c(Cl)cc(-n2c(=O)c3ccccc3c3ccccc3c2=O)cc1Cl`: the growth is 93.9% with T-47D breast; 89.8% in the assay on BT-549 breast; 104% in the assay with MDA-MB-435 melanoma; 109% in the assay on SW-620 colon; 98% in the assay on MCF7 breast; 101% with HCT-116 colon. In addition, the growth in the assay on HCC-2998 colon is 95.5%; with KM12 colon, 111%.

With `CCCc1cc2c(=O)c(C(=O)OC)c[nH]c2cc1N(CC)CC`, the growth with T-47D breast is 94.4%; with BT-549 breast it was 93.5%; with MDA-MB-435 melanoma it was 109%; in the assay with SW-620 colon, 114%; in the assay with MCF7 breast it was 80.2%; in the assay on HCT-116 colon it was 96.3%. Moreover, the growth is 104% in the assay on HCC-2998 colon and 105% in the assay with KM12 colon.

On to `O=C(COc1ccc(/C=C2\Oc3ccccc3C2=O)cc1)c1ccc(Cl)cc1`, for which the growth with T-47D breast was 98.5%; in the assay with BT-549 breast it was 121%; in the assay on MDA-MB-435 melanoma, 90.7%; in the assay with SW-620 colon, 115%; with MCF7 breast it was 95.3%; in the assay on HCT-116 colon it was 88.5%. In addition, the growth in the assay on HCC-2998 colon was 97.4%; with KM12 colon it was 98.5%.

Regarding `CN1CCN(CC(=O)Nc2nc(-c3cccc(NS(=O)(=O)c4cccc5c(N(C)C)cccc45)c3)cs2)CC1`, the growth with T-47D breast is 64.3%; with BT-549 breast, 97.1%; in the assay with MDA-MB-435 melanoma, 68.4%; with SW-620 colon, 62.6%; in the assay with MCF7 breast, 49.9%; in the assay on HCT-116 colon it was 88.4%. The growth with HCC-2998 colon was 53.6%; with KM12 colon it was 71.4%.

Consider `COc1cc(C2CC(=O)Nc3c2c(C)nn3-c2nc3ccccc3[nH]2)c(OC)c(OC)c1OC` (stereo not drawn), for which the growth with T-47D breast is 40.8%; with BT-549 breast, 52.7%; in the assay with MDA-MB-435 melanoma, -36.4% (active); in the assay on SW-620 colon it was 26.7%; in the assay on MCF7 breast, 25.4%; in the assay with HCT-116 colon it was 23.5%. Also, the growth in the assay with HCC-2998 colon is 95.2%; in the assay with KM12 colon, 35.1%.

For `COc1ccc(-c2ccc3c(c2)sc2nc(-c4ccc(F)cc4)cn23)cc1`, the growth with T-47D breast was 55.1%; in the assay with BT-549 breast, 105%; in the assay on MDA-MB-435 melanoma it was 74.3%; in the assay with SW-620 colon, 98.8%; with MCF7 breast, 33.3%; in the assay on HCT-116 colon, 42.3%. Moreover, the growth in the assay with HCC-2998 colon was 29.3%; in the assay on KM12 colon, 64.8%.

As to `N#Cc1c(N)nc2c(C#N)c(NC(=O)c3ccccc3)nn2c1-c1ccccc1`, the growth is 68.2% with T-47D breast; 97.6% in the assay with BT-549 breast; 96.7% in the assay on MDA-MB-435 melanoma; 103% in the assay with SW-620 colon; 75.8% in the assay on MCF7 breast; 92.7% in the assay with HCT-116 colon. Besides, the growth with HCC-2998 colon was 103%; in the assay on KM12 colon, 95.7%.

`COc1cc(-c2nc(N3CCN(C)CC3)c3ccccc3n2)cc(OC)c1OC`: the growth in the assay with T-47D breast was 65.3%; with BT-549 breast, 84.7%; in the assay on MDA-MB-435 melanoma, 0% (active); in the assay on SW-620 colon, 53.3%; in the assay with MCF7 breast it was 29.5%; with HCT-116 colon, 31.9%. The values for the growth in the assay on HCC-2998 colon and in the assay on KM12 colon were 88.4% and 53.4%, respectively.
